Laboratory results from PubChem BioAssay AID1159580 (chemical genetic matrix, 2015).
The campaign covered roughly 5,500 compounds. About 2,000 (36%) were called active. Not shown: some 18% with an inconclusive outcome. No stated cut-off is given here; in the data, active means normalized growth mostly below about 0.91 (no sharp cut-off); inconclusive means no clear call, values can overlap the other calls; inactive means mostly above about 0.92. This is one part of the list.

Assay: chemical genetic growth profiling, strain panel (AID 1159580);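 further: tested at 20 µM; growth read once vehicle control cultures reached saturation at 30 °C; 1 = growth at the plate median or of vehicle wells; lower values mean less growth of the strain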
Details: growth OD

Measured: normalized growth

Fc1ccc(C(c2ccccc2)(c2ccccc2F)n2ccnc2)cc1 (stereo unspecified)
active: S. cerevisiae deletion strains, locus YAL013W, strain DEP1, active compounds read low 0.0872 | S. cerevisiae deletion strains, locus YBR021W, strain FUR4, active compounds read low 0.19 | S. cerevisiae deletion strains, locus YBR229C, strain ROT2, active compounds read low 0.0785 | S. cerevisiae deletion strains, locus YCL029C, strain bik1, active compounds read low 0.0815 | S. cerevisiae deletion strains, locus YDL035C, strain GPR1, active compounds read low 0.0631 | S. cerevisiae deletion strains, locus YDL074C, strain BRE1, active compounds read low 0.147 | S. cerevisiae deletion strains, locus YDL101C, strain DUN1, active compounds read low 0.0698 | S. cerevisiae deletion strains, locus YDL134C, strain PPH21, active compounds read low 0.0588 | S. cerevisiae deletion strains, locus YDL185W, strain tfp1, active compounds read low 0.0581 | S. cerevisiae deletion strains, locus YDL192W, strain arf1, active compounds read low 0.0867 | S. cerevisiae deletion strains, locus YDR101C, strain arx1, active compounds read low 0.0775 | S. cerevisiae deletion strains, locus YDR150W, strain NUM1, active compounds read low 0.0798 | S. cerevisiae deletion strains, locus YDR162C, strain NBP2, active compounds read low 0.0536 | S. cerevisiae deletion strains, locus YDR318W, strain mcm21, active compounds read low 0.082 | S. cerevisiae deletion strains, locus YDR388W, active compounds read low 0.0787 | S. cerevisiae deletion strains, locus YDR502C, strain sam2, active compounds read low 0.079 | S. cerevisiae deletion strains, locus YEL061C, strain CIN8, active compounds read low 0.063 | S. cerevisiae deletion strains, locus YER110C, active compounds read low 0.112 | S. cerevisiae deletion strains, locus YER155C, strain BEM2, active compounds read low 0.097 | S. cerevisiae deletion strains, locus YER167W, strain BCK2, active compounds read low 0.0563 | S. cerevisiae deletion strains, locus YGL078C, strain dbp3, active compounds read low 0.111 | S. cerevisiae deletion strains, locus YGL086W, strain mad1, active compounds read low 0.0673 | S. cerevisiae deletion strains, locus YGL248W, strain PDE1, active compounds read low 0.0531 | S. cerevisiae deletion strains, locus YGR078C, strain PAC10, active compounds read low 0.0703 | S. cerevisiae deletion strains, locus YGR135W, strain pre9, active compounds read low 0.0937 | S. cerevisiae deletion strains, locus YGR229C, strain SMI1, active compounds read low 0.0699 | S. cerevisiae deletion strains, locus YGR252W, strain gcn5, active compounds read low 0.179 | S. cerevisiae deletion strains, locus YHR030C, strain SLT2, active compounds read low 0.0565 | S. cerevisiae deletion strains, locus YHR079C, strain IRE1 (second series), active compounds read low 0.0811 | S. cerevisiae deletion strains, locus YHR094C, strain hxt1, active compounds read low 0.0819 | S. cerevisiae deletion strains, locus YHR129C, strain ARP1, active compounds read low 0.0647 | S. cerevisiae deletion strains, locus YHR200W, strain rpn10, active compounds read low 0.101 | S. cerevisiae deletion strains, locus YIL066C, strain RNR3, active compounds read low 0.054 | S. cerevisiae deletion strains, locus YIL073C, strain SPO22, active compounds read low 0.128 | S. cerevisiae deletion strains, locus YIL125W, strain kgd1, active compounds read low 0.14 | S. cerevisiae deletion strains, locus YIR030C, strain dcg1, active compounds read low 0.0795 | S. cerevisiae deletion strains, locus YJL095W, strain BCK1, active compounds read low 0.0549 | S. cerevisiae deletion strains, locus YJL134W, strain LCB3, active compounds read low 0.0651 | S. cerevisiae deletion strains, locus YJL168C, strain set2, active compounds read low 0.0832 | S. cerevisiae deletion strains, locus YJL187C, strain SWE1 (second series), active compounds read low 0.0603 | S. cerevisiae deletion strains, locus YJR043C, strain POL32, active compounds read low 0.0763 | S. cerevisiae deletion strains, locus YJR075W, strain HOC1, active compounds read low 0.0813 | S. cerevisiae deletion strains, locus YKL009W, strain mrt4, active compounds read low 0.4 | S. cerevisiae deletion strains, locus YKL068W, active compounds read low 0.178 | S. cerevisiae deletion strains, locus YKL085W, strain MDH1 (second series), active compounds read low 0.126 | S. cerevisiae deletion strains, locus YKL085W, strain MDH1, active compounds read low 0.126 | S. cerevisiae deletion strains, locus YKL190W, strain CNB1, active compounds read low 0.0509 | S. cerevisiae deletion strains, locus YKR001C, strain vps1, active compounds read low 0.0897 | S. cerevisiae deletion strains, locus YLR039C, strain RIC1, active compounds read low 0.191 | S. cerevisiae deletion strains, locus YLR058C, strain SHM2, active compounds read low 0.0587 | S. cerevisiae deletion strains, locus YLR102C, strain apc9, active compounds read low 0.0876 | S. cerevisiae deletion strains, locus YLR262C, strain YPT6, active compounds read low 0.23 | S. cerevisiae deletion strains, locus YLR268W, strain sec22, active compounds read low 0.0794 | S. cerevisiae deletion strains, locus YLR330W, strain CHS5, active compounds read low 0.0657 | S. cerevisiae deletion strains, locus YLR342W, strain FKS1 (second series), active compounds read low 0.0856 | S. cerevisiae deletion strains, locus YLR371W, strain rom2, active compounds read low 0.0813 | S. cerevisiae deletion strains, locus YLR418C, strain cdc73, active compounds read low 0.127 | S. cerevisiae deletion strains, locus YML016C, strain PPZ1, active compounds read low 0.0591 | S. cerevisiae deletion strains, locus YML032C, strain rad52, active compounds read low 0.104 | S. cerevisiae deletion strains, locus YML124C, strain tub3, active compounds read low 0.0796 | S. cerevisiae deletion strains, locus YMR078C, strain ctf18, active compounds read low 0.101 | S. cerevisiae deletion strains, locus YMR223W, strain ubp8, active compounds read low 0.0885 | S. cerevisiae deletion strains, locus YMR263W, strain SAP30, active compounds read low 0.108 | S. cerevisiae deletion strains, locus YMR307W, strain GAS1, active compounds read low 0.129 | S. cerevisiae deletion strains, locus YNL067W, strain RPL9B, active compounds read low 0.0623 | S. cerevisiae deletion strains, locus YNL128W, strain TEP1, active compounds read low 0.0794 | S. cerevisiae deletion strains, locus YNL153C, strain GIM3, active compounds read low 0.0592 | S. cerevisiae deletion strains, locus YNL233W, strain BNI4, active compounds read low 0.0673 | S. cerevisiae deletion strains, locus YNL250W, strain rad50, active compounds read low 0.133 | S. cerevisiae deletion strains, locus YNL271C, strain bni1, active compounds read low 0.114 | S. cerevisiae deletion strains, locus YNL298W, strain CLA4, active compounds read low 0.0847 | S. cerevisiae deletion strains, locus YNL307C, strain MCK1, active compounds read low 0.0726 | S. cerevisiae deletion strains, locus YNL322C, strain KRE1, active compounds read low 0.0639 | S. cerevisiae deletion strains, locus YNR052C, strain pop2, active compounds read low 0.0915 | S. cerevisiae deletion strains, locus YOL006C, strain TOP1, active compounds read low 0.104 | S. cerevisiae deletion strains, locus YOL147C, strain pex11, active compounds read low 0.0687 | S. cerevisiae deletion strains, locus YOR061W, strain CKA2, active compounds read low 0.077 | S. cerevisiae deletion strains, locus YOR069W, strain VPS5, active compounds read low 0.0662 | S. cerevisiae deletion strains, locus YOR136W, strain idh2, active compounds read low 0.0938 | S. cerevisiae deletion strains, locus YOR144C, strain elg1, active compounds read low 0.076 | S. cerevisiae deletion strains, locus YOR184W, strain ser1, active compounds read low 0.094 | S. cerevisiae deletion strains, locus YOR316C, strain cot1, active compounds read low 0.0765 | S. cerevisiae deletion strains, locus YPL055C, strain LGE1, active compounds read low 0.0913 | S. cerevisiae deletion strains, locus YPL241C, strain CIN2, active compounds read low 0.0643 | S. cerevisiae deletion strains, locus YPR119W, strain clb2, active compounds read low 0.0897 | S. cerevisiae deletion strains, locus YPR141C, strain kar3, active compounds read low 0.24 | S. cerevisiae deletion strains, locus YPR163C, strain tif3, active compounds read low 0.0819 | S. cerevisiae deletion strains, locus YPR167C, strain met16, active compounds read low 0.0807 | S. cerevisiae deletion strains, strain wtn01, active compounds read low 0.1 | S. cerevisiae strains, strain wild type, active compounds read low 0.0558
inactive: S. cerevisiae deletion strains, locus YOL012C, strain htz1 0.208
